Test results from PubChem BioAssay AID504773 (Broad Institute, 2011).
Measured potencies and affinities stand elsewhere.

target: Golgi-associated PDZ and coiled-coil motif-containing protein (Homo sapiens) (UniProt Q9HD26); assay: potency against CAL PDZ-peptide interaction – biochemical, fluorescence polarization, Cerulean-tagged CAL PDZ, cherry-picks, dose response (AID 504773); conditions: CAL PDZ-peptide binding, 1 h; series mostly up to 50 µM; activity change, negative = inhibition: at the top concentration;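 also: 0% = DMSO neutral wells and -100% = excess unlabeled competitor peptide wells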

Activity change, negative = inhibition, inactive:
CCOc1ccc(NC(=O)c2nsc(Cl)c2Cl)cc1 10.5%
CN(Cc1nccn1C)C(=O)c1cc(COc2ccc3ncccc3c2)on1 16.5%
CCCCN1CC(O)=C(c2nc(-c3ccc(Cl)cc3)cs2)C1=N 6.58%
O=C(NCc1ccccn1)c1ccc(NS(=O)(=O)c2ccccc2)cc1 10.4%
CCCc1cc2c(cc1NC(=O)c1ccco1)OCO2 -11.7%
CN(C)/N=C1\CCS(=O)(=O)c2sccc21 20.3%
COc1ccc(CN2CCCC(N3CCN(c4cccc(Cl)c4)CC3)C2)cc1OC (configuration not stated) 1.02%
Cc1cc(C(=O)Nc2ccccc2Cl)c2ccccc2n1 -11.2%
COCCN(Cc1nc(C(c2ccccc2)c2ccccc2)no1)C(C)C 6.45%
Cc1cc(C)nc(/N=C(\N)N2CCc3ccccc32)n1 -36.2%
Cc1ccc(NC(=O)CN(C)C(=S)NC2CC2)cc1 -2.76%
C=CCn1c(NC(=O)c2ccco2)nc2ccccc21 -32.2%
Cc1cccc(CN2CCc3c([nH]c4ccccc34)C2CC(C)C)n1 (configuration not stated) 7.87%
Cc1nc2ccc(Br)cn2c1C(=O)N/N=C\c1ccc(C(C)C)cc1 -21%
CCOc1c(Cl)cc(CNc2nnnn2C)cc1OC 0.869%
Nc1nc2ccccc2cc1S(=O)(=O)c1ccccc1 14.9%
Cc1ccc(-n2c(SCC(N)=O)nnc2-c2ccco2)cc1 -58.1%
CCOC(=O)C1=C(C)OC(N)=C(C#N)C1c1cccc(C)c1 (configuration not stated) 8.6%
CCCn1cnc2c(SCCc3ccccc3)nc(N)nc21 -32.1%
C=CCOc1ccc2ccccc2c1CNn1cn[nH]c1=S 33%
CCc1ccc(C2CC(=O)N(c3cccc(F)c3)C3=C2C(=O)OC3)cc1 (configuration not stated) 19.7%
CCC(=O)N1CCC(C(N)=O)(N2CCCCC2)CC1 -11.6%
Cc1cccc(Nc2nc(-c3ccc(F)cc3)cs2)n1 17.6%
Cc1ccc(-c2nc3ccccc3c(=O)o2)cc1 34.2%
Cc1cc(C)nc(CCNC(=O)c2cc(COc3c(C)cccc3C)on2)n1 17.2%
CCN(C(=O)CSc1ncccc1C(=O)O)C1CCCCC1 29.8%
COc1cccc(N2CCN(C(=O)c3ccc(-c4ccccc4)cc3)CC2)c1 -7.08%
O=C(NCCc1cnc[nH]1)c1cccs1 8.56%
O=C(NC1CCCN(Cc2ccc(Cl)cc2)C1)c1cccc(N2CCCC2=O)c1 (configuration not stated) 9.36%
CC(C)c1ccc(CNC(=O)C(=O)NCCCn2ccnc2)cc1 -10.6%
O=C1CSC(=Nc2ccccc2Cl)N1 5.39%
O=C(N/N=C/c1ccc(OCc2ccccc2)cc1)c1ccc(O)cc1 12%
COc1ccc(NC(=O)c2cnn(-c3ccccc3)c2C)c(OC)c1 -23.8%
COc1ccc(C(CNC(=O)COc2ccccc2-c2ccccc2)N2CCOCC2)cc1 (configuration not stated) -0.19%
CC1CCN(CCCNC(=O)c2ccc3c(=O)n(Cc4ccc(Cl)cc4)c(=S)[nH]c3c2)CC1 25.8%
Cc1cc(C)c(OCC(=O)OC(C)C(=O)NC2CC2)c(C)c1 (configuration not stated) 5.58%
Cc1cccc(C(=O)Nc2nnc(COc3ccccc3)s2)c1 -27.5%
